proKLK7 act = activates the human kallikrein-7 zymogen; P49862; purified proKLK7, EDANS-DABCYL substrate fluorescence; 100% is mature enzyme control, 0% vehicle; activation, % at 7 µM; actives 0.9% (n = 370,000); AID 652039;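 active = activation above the mean of all tested compounds plus 3 SD, computed per campaign excluding outliers beyond control limits, cut at about 13% in these data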
Target sequence (P49862 whole entry, looked up): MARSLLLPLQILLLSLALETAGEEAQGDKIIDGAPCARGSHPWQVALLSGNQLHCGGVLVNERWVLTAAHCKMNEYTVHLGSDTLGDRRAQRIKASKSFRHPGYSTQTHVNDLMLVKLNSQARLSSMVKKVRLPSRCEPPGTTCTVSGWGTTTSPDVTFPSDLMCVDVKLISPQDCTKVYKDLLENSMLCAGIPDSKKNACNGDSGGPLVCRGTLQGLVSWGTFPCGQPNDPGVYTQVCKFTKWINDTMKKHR
Neddyl block = cullin neddylation inhibition; P61081+Q13564; TR-FRET cullin neddylation, biochemical; calls only at 25 µM; actives 0.58% (n = 360,000); in the data active = inhibition above about 36%
FAS-TE inh = inhibitors of human fatty acid synthase thioesterase domain. P49327. recombinant FAS-TE, OMFH fluorogenic substrate, fluorescence endpoint. inhibition, % at 15 µM. actives 0.67% (n = 360,000). AID 602261;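 active = compounds whose normalised, plate-corrected inhibition of enzyme fluorescence in the single-dose primary screen is 50% or more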
PfG6PD inh = PfG6PD (Plasmodium falciparum) enzyme inhibition; actives 0.78% (n = 350,000); inhibition, % at 20 µM; PfGluPho enzyme, NADPH resazurin-diaphorase fluorescence; AID 504690;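 active = inhibition reaching at least a set limit at 20 µM in the primary screen, cut at about 59% in these data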
Neddyl conf = cullin neddylation inhibition, confirmation | shares compounds with Neddyl block | TR-FRET cullin neddylation biochemical assay | calls only at 25 µM | actives 13% (n = 1,800); in the data active = inhibition above about 40%;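 also: neddylation substrate is the cullin 1 ring ligase complex with SKP2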
Calls only. Only some compounds are listed: those with a hit (about 2.7% of all), similar ones and a draw of the others.

`CC(C)(C)C(=O)O[C@@H]1CCC[C@@]2(C(=O)N(Cc3ccccc3)c3ccccc32)[C@H]1NC(=O)CCc1ccccc1` gave proKLK7 act inactive.
`Cc1ccccc1CS(=O)(=O)Cc1ccc(C(=O)Nc2ccc(F)cc2F)o1` gave proKLK7 act inactive.
O=C(O)c1ccc(-c2ccc(-c3ccccc3)cc2)s1 was read as Neddyl block active and FAS-TE inh inactive.
`O=C(NC1=N[C@@]2(C=C3CCCCC3n3c(=O)n(-c4ccccc4)c(=O)n32)CN1Cc1ccccc1)c1ccccc1` (stereo partly specified) gave proKLK7 act inactive.
For O=C(CNC(=O)c1ccco1)N/N=C/c1cc(Br)ccc1O the results were proKLK7 act inactive, Neddyl block active, FAS-TE inh inactive, PfG6PD inh inactive and Neddyl conf inactive.
C[C@@H](CCCCC1(C)OCCO1)CCC(=O)N(c1ccccc1)c1ccccc1 was read as proKLK7 act inactive.
For CCn1cc(C(=O)N2CCN(Cc3ccc(C)cc3)CC2)c(=O)c2ccc(C)nc21 the results were proKLK7 act inactive.
CCOC(=O)C1=C(COC(=O)/C=C/c2ccc(SC)cc2)NC(=O)NC1C (stereo unspecified) was read as proKLK7 act inactive, Neddyl block active, FAS-TE inh inactive and PfG6PD inh inactive.
COc1ccc(C2CC(c3ccccc3)=NN2C(=O)COC(=O)/C=C/c2ccc(O)c(OC)c2)cc1 (stereo unspecified) was read as proKLK7 act inactive, Neddyl block active, FAS-TE inh inactive, PfG6PD inh inactive and Neddyl conf inactive.
Screening c1ccc(-c2oc3ncnc(NCCCN4CCOCC4)c3c2-c2ccccc2)cc1 returned proKLK7 act inactive, Neddyl block active, FAS-TE inh inactive, PfG6PD inh inactive and Neddyl conf active.
Screening COc1ccc(-c2nc(C#N)c(NCc3cccnc3)o2)cc1OC returned proKLK7 act inactive, Neddyl block active, FAS-TE inh inactive and PfG6PD inh inactive.
`CCOc1cc(C2NC(=O)c3ccccc3O2)ccc1OC(C)C` (stereo unspecified) gave proKLK7 act inactive, Neddyl block active, FAS-TE inh inactive, PfG6PD inh inactive and Neddyl conf inactive.
For COC(=O)C[C@H]1CC[C@H]2[C@H](COc3ccc(NC(=O)C4CCOCC4)cc3C(=O)N2C)O1 the results were proKLK7 act inactive.
Screening N#C/C(=C/c1cn(-c2ccccc2)nc1-c1cccc(S(=O)(=O)N2CCOCC2)c1)C(=O)NCc1ccco1 returned proKLK7 act inactive, Neddyl block active, FAS-TE inh inactive, PfG6PD inh inactive and Neddyl conf inactive.
`O=C(c1ccco1)N1N=C(c2cccs2)CC1c1ccc(F)cc1` (stereo unspecified) gave proKLK7 act inactive, Neddyl block active, FAS-TE inh inactive, PfG6PD inh inactive and Neddyl conf inactive.
For Cc1ccc(C2CC(c3cccs3)=NN2C(=O)CCl)cc1 (stereo unspecified) the results were proKLK7 act inactive, FAS-TE inh inactive and PfG6PD inh inactive.
`COC(=O)[C@@]1(Sc2ccc(C)cc2)CC(=O)N(C(=O)/C=C/c2ccccc2)[C@@H]1c1ccccc1` gave proKLK7 act inactive, Neddyl block inactive and FAS-TE inh inactive.
`Cc1ccccc1CN1[C@@H](C)[C@H](c2ccccc2)Oc2cccc(N3CCCC(C)C3)c2S1(=O)=O` (stereo partly specified) gave proKLK7 act inactive.
Screening COC(=O)c1cc(NC(=O)c2c(-c3ccccc3)noc2C)ccc1N1CCOCC1 returned proKLK7 act inactive, Neddyl block active, FAS-TE inh inactive, PfG6PD inh inactive and Neddyl conf inactive.
Screening O=C(Nc1ccccc1)N1N=C(c2cccs2)CC1c1cccs1 (stereo unspecified) returned proKLK7 act inactive, Neddyl block active, FAS-TE inh inactive, PfG6PD inh inactive and Neddyl conf inactive.
For C/C(C=NNC(=O)CSc1nc2ccccc2n1Cc1ccccc1Cl)=C\c1ccccc1 the results were proKLK7 act inactive.
For Cc1nc2ncnn2c(N2CCN(C(c3ccccc3)c3ccccc3)CC2)c1C the results were proKLK7 act inactive, Neddyl block inactive, FAS-TE inh inactive and PfG6PD inh inactive.
`C/C(=N/NC(=O)Cc1cccs1)c1cccc([N+](=O)[O-])c1` gave proKLK7 act inactive.
`CN(C)c1cccc(C(=O)NCc2ccc3c(c2)OCO3)c1` gave proKLK7 act inactive, Neddyl block active, FAS-TE inh inactive, PfG6PD inh inactive and Neddyl conf active.
`CCC(=O)N/C(N)=N/c1nc(C)c2cc(OC)ccc2n1` gave proKLK7 act inactive, Neddyl block active, FAS-TE inh inactive, PfG6PD inh inactive and Neddyl conf active.
For COC(=O)c1cc(Nc2cc(C)c3c(O)cccc3n2)cc(C(=O)OC)c1 the results were proKLK7 act inactive, Neddyl block inactive, FAS-TE inh inactive and PfG6PD inh inactive.
`O=C1Nc2ccc(S(=O)(=O)N3CCCC3)c3cccc1c23` gave proKLK7 act inactive, Neddyl block active, FAS-TE inh inactive, PfG6PD inh inactive and Neddyl conf inactive.
CC(c1ccc(O)cc1)c1cn(C)c2ccccc12 (stereo unspecified) was read as proKLK7 act inactive.
CCOC(=O)N1CCN(C(=O)C[C@H]2C[C@@]3(C(=O)OC)C(=C[C@H](C4CCCC4)O[C@@H]3C)N(CCC3=CCCCC3)C2=O)CC1 was read as proKLK7 act inactive.
For O=C(NN=Cc1ccc(-c2ccccc2)cc1)c1cc(-c2ccc(Cl)cc2)n[nH]1 the results were proKLK7 act inactive.
Screening CCCCc1cc(=O)oc2cc(OC3CCCCC3=O)ccc12 (stereo unspecified) returned proKLK7 act inactive, Neddyl block active, FAS-TE inh inactive, PfG6PD inh inactive and Neddyl conf inactive.
CC(=O)Nc1ccc(S(=O)(=O)N2CCN(c3cc(C(F)(F)F)ccn3)CC2)cc1 was read as proKLK7 act inactive, Neddyl block active, FAS-TE inh inactive, PfG6PD inh inactive and Neddyl conf inactive.
Cc1nc2ccc(S(=O)(=O)NCC(=O)N(C)Cc3ccccc3Cl)cc2s1 was read as proKLK7 act inactive.
O=C1NC(c2ccc3c(c2)OCO3)Oc2ccccc21 (stereo unspecified) was read as proKLK7 act inactive, Neddyl block active, FAS-TE inh inactive, PfG6PD inh inactive and Neddyl conf inactive.
`CCN1C(=O)[C@H]2[C@@H](c3ccc(-c4ccccc4)cc3)N[C@@](Cc3ccccc3)(C(=O)OC)[C@H]2C1=O` gave proKLK7 act inactive, Neddyl block inactive, FAS-TE inh inactive and PfG6PD inh inactive.
For CCCCNC(=O)c1cc2c(C)cc(C)cc2[nH]1 the results were proKLK7 act inactive, Neddyl block active, FAS-TE inh inactive, PfG6PD inh inactive and Neddyl conf inactive.
`O=c1[nH]c2ccccc2nc1-c1ccccc1` gave proKLK7 act inactive, Neddyl block active, FAS-TE inh inactive, PfG6PD inh inactive and Neddyl conf active.
For Clc1ccc(-n2c(SCc3cccc4ccccc34)nnc2-c2cccnc2)cc1 the results were proKLK7 act inactive.

Screens (PubChem BioAssay)
